Most compounds without a hit are left out; they make up all but 21% or so of the library.
CHX counter: affects cycloheximide protein synthesis inhibition readout, counter-screen; hit rate 12% among 300,000; max response, %; cell reporter, cycloheximide protein synthesis inhibition counterscreen; in the data active means max response mostly above about 13%, no sharp cut-off; inactive means mostly below about 14%; further: read at 38.3 µM for the half of the compounds with a filed dose; 0% is about no effect
Shiga toxin inh: Shiga toxin inhibition. inhibition, % at 38.7 µM. Vero cells, Shiga toxin protein synthesis inhibition reporter. AID 2315. hit rate 9.2% among 290,000; in the data active means inhibition mostly above about 28%, no sharp cut-off; inactive means mostly below about 43%; further: 0% is about no effect
Pf growth 48h: P. falciparum growth inhibition at 48 hours (one generation); hit rate 5.9% among 310,000; Potency, µM (highest dose often 28.7 µM), for inactives: at the highest dose activity change, negative = inhibition, usual class: inhibitors; P. falciparum luciferase growth in erythrocytes, 48 h; active means well fitted inhibition curve with a large enough effect; inconclusive means small, poorly fitted or top-dose-only effect, or another doubt; inactive means no such curve, though single readings can be large or run the other way; further: potency means the concentration at half of the fitted maximal effect; on the % scale 0 is the no-effect control and ±100 the full control effect
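Here the parasites carry a stable luciferase gene and grow inside erythrocytes in Albumax-based RPMI medium with compound for one erythrocytic cycle. Activity is scored as loss of luminescent signal.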
SARS PLP yeast: SARS-CoV PLP inhibition in yeast. S. cerevisiae expressing SARS-CoV PLpro, growth rescue. Potency, µM (highest dose often 32.9 µM), without a hit: top-dose activity, positive = growth rescue, hits mostly activators. hit rate 0.19% among 330,000; further: potency means the concentration at half of the fitted maximal effect; 0% is about no effect; nearly all actives have a fitted effect of over 55% in size
Pf growth 96h: inhibits malaria parasite growth, 96 h | Potency, µM (top dose mostly 28.7 µM), for the others: at the highest dose activity change, negative = inhibition, hits mostly inhibitors | P. falciparum luciferase reporter growth, 96 h | hit rate 6.9% among 320,000; active means well fitted inhibition curve with a large enough effect; inconclusive means small, poorly fitted or top-dose-only effect, or another doubt; inactive means no such curve, though single readings can be large or run the other way; further: potency means the concentration at half of the fitted maximal effect; on the % scale 0 is the no-effect control and ±100 the full control effect
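Infected RBCs, 2% Hct / 0.05% parasitemia final; luciferase-reporter P. falciparum; cpd 96 h, 37 C, 5% CO2; luciferase detection reagent; luminescence.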
NS1 inh: influenza NS1 inhibition. Potency, µM (series often up to 46.1 µM), for inactives: at the top dose activity, positive = more growth. hit rate 0.4% among 270,000. AID 2326; further: potency means the concentration at half of the fitted maximal effect; actives are rising curves; nearly all actives have a fitted effect of over 50% in size
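In this qHTS, NS1 from influenza A is expressed in budding yeast, where it slows growth. Cells are switched from glucose to 2% galactose medium (pH 6.0, -URA), treated with compound, and growth recovery is read at OD600.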
* marks the source's active call; other numbers are inactive results; i = inactive; ? = inconclusive; . = no result shown; [ ] = another dose, or the depositor's remark. Unless noted, the call rests on the fitted dose curve.

SMILES	CHX counter	Shiga toxin inh	Pf growth 48h	SARS PLP yeast	Pf growth 96h	NS1 inh
O=C(O)c1cccc(NC(=O)c2ccc(S(=O)(=O)c3ccccc3)cc2)c1	-2	-7	46%	-5%	12µM*	21%
CCCNC(=O)[C@H]1N2C(=O)c3c(ccc(OC)c3OC)C2SC1(C)C (some centres not stated)	-2	-7	.	0%	3%	3%
COc1ccc(N2C(=O)CC(Cc3ccccc3)C2=O)cc1 (configuration not stated)	15	38	8%	1%	21%	-4%
COc1ccc(C2=NCCn3cccc32)c(OC)c1	-6	-4	-19%	6%	?	6%
CC(C)(C)n1cn[nH]c1=S	-2	28	-5%	3%	22%	-1%
CCN1CCc2c(sc(NC(=O)c3ccc(S(=O)(=O)N(C)c4ccccc4)cc3)c2C(=O)NC)C1	-2	-7	2.1µM*	-2%	1.5µM*	14%
Cc1nc2c([nH]1)c(=O)n(C)c(=O)n2Cc1ccco1	.	.	4%	.	5.4µM*	-6%
CCc1nnc(NC(=O)c2ccc(Br)c(S(=O)(=O)N3CCOCC3)c2)s1	1	-3	-6%	-1%	3%	-4%
CC(/C=N/NC(=O)c1ccccc1F)=C\c1ccccc1	47*	107*	46%	-11%	21%	-15%
O=C(N/N=C\CCc1ccccc1)c1ccco1	38*	50*	-22%	2%	?	22%
Clc1ccc(-c2cnc3n2CCC3)cc1	17	37	?	-5%	-32%	-4%
CC(C)c1ccc(/C=C2\SC(=S)N(CC(=O)NCCCN3CCOCC3)C2=O)cc1	39*	46	25%	1%	2%	7%
CC(=O)c1ccccc1NS(=O)(=O)c1cccc2nsnc12	-4	.	23%	-3%	2%	-5%
CC#C[C@@H](CC)c1ccc2ccn(C)c2c1	.	.	?	-25%	?	.
COc1ccc(S(=O)(=O)N2CCN(c3ccccc3)CC2)cc1-c1noc(C)n1	6	-9	.	.	.	.
Cc1ccc(-c2nc(NC(=O)CSc3nnc(C)s3)ns2)cc1	23*	77*	.	16%	-32%	-4%
Cc1nnc(NC(=O)C2CCN(S(=O)(=O)c3ccc(F)c(F)c3)CC2)o1	.	.	.	6%	.	.
COc1cc(CCCN2C(N)=NC[C@@H]2Cc2ccccc2)cc(OC)c1OC	-2	-5	9.3µM*	0%	9.3µM*	3%
COc1ccc(-c2cc(C(F)(F)F)nc(SCCC(=O)NCc3ccccc3)n2)cc1	-2	-8	15µM*	14%	.	3%
COc1ccc(NC(=O)c2cc(-c3cc(C)ccc3O)n[nH]2)cc1Cl	8	17	2.1µM*	5%	?	5%
Cc1oc(-c2cccc(F)c2)nc1CN(Cc1ccccc1)C[C@@H]1CCC(=O)N1	-1	-8	?	-1%	8.3µM*	-33%
COc1ccc(CNC(=O)C(=O)NCC2CCCN2S(=O)(=O)c2cccs2)cc1 (configuration not stated)	.	.	?	0%	?	.
COc1ccc(-c2[nH]ncc2-c2csc(C)n2)c(O)c1	-7	-9	-6%	3%	?	5%
C[C@H](CO)N1C[C@H](C)[C@@H](CN(C)S(=O)(=O)c2cccs2)Oc2c(NS(=O)(=O)c3ccc(F)cc3)cccc2C1=O	.	.	.	0%	.	.
CCOC(=O)N1CCC(n2c(SCC(=O)NCc3ccco3)nc3ccsc3c2=O)CC1	0	9	13µM*	-1%	?	-6%
SMILES	CHX counter	Shiga toxin inh	Pf growth 48h	SARS PLP yeast	Pf growth 96h	NS1 inh
O=C1CCC(=O)N1CCc1c[nH]c2ccccc12	-4	-5	?	-2%	20%	-4%
O=C(N/N=C/c1cc(Br)cc(Br)c1O)c1cccc(S(=O)(=O)N2CCOCC2)c1	-4	-5	?	2%	?	3%
O=C(CSc1ncn[nH]1)Nc1ccc2c(c1)CCC2	20*	-14	34%	-12%	18%	7%
C[n+]1cccc2ccc3c(c21)OC(N)=C(C#N)C3c1ccccc1 (configuration not stated)	-3	11	3.7µM*	1%	7.4µM*	2%
O=C(Cc1c(F)cccc1Cl)NC1=NCCS1	20*	3	14%	-1%	23%	.
COc1cccc(NC(=O)c2cnc[nH]2)c1	33*	41*	64%	0%	0%	-2%
CCc1sc(-c2ccccc2)nc1C(=O)OC	10	12	18%	0%	30%	0%
COC(=O)Cc1nc(Nc2ccccc2)sc1C	12*	10	17%	-6%	42%	-47%
CC1CCc2sc3ncn4nc(C(=O)NCc5ccco5)nc4c3c2C1 (configuration not stated)	-1	-7	15%	0%	6%	-34%
CC(=O)Nc1ccc(S(=O)(=O)N(CC(=O)Nc2cc(C)on2)Cc2ccc(F)cc2)cc1	1	-6	-24%	0%	-6%	2%
Cc1ccc(NC(=O)c2cnc3ccccc3n2)cc1C	51*	67*	290%	0%	i	-5%
Cc1ccc(-c2nc3cccnc3s2)cc1NS(C)(=O)=O	33*	62*	112%	0%	116%	2%
CCC1CCc2sc(C(=O)NCc3ccccn3)cc2C1 (configuration not stated)	37*	61*	-16%	-5%	?	-30%
CCOC(=O)c1ccc(NC(=S)N2CCN(CCNC3=CC(=O)CC(C)(C)C3)CC2)cc1	8	-6	0.026µM*	4%	-18%	.
CS(=O)(=O)Nc1ccc(S(=O)(=O)N2CCCCCC2)cc1	-8	-3	14%	-4%	?	-6%
CCn1c(O)c(/C=N/NC(=O)c2ccncc2)c(=O)[nH]c1=S	7	-3	14%	1%	0%	7%
CCOc1ccc(/C=C/C(=O)NC2CCCCC2)cc1	18*	.	21%	-1%	?	-13%
CC(C)(C)C(=O)Nc1cc2c3c(c1)CCN3C(=O)CC2	-2	10	0%	12%	30%	1%
COc1ccc(N2CCN(c3nc(Nc4ccc(F)cc4)nc(OC)n3)CC2)cc1	-3	22	53%	1%	24%	10%
O=C(CC(Nc1ccccc1Cl)C(=O)O)c1ccccc1 (configuration not stated)	68*	91*	144%	-1%	-10%	5%
Cc1ccc(C(=O)N2CCN(Cc3ccc4c(c3)OCO4)CC2)cc1[N+](=O)[O-]	-2	-27	5%	1%	68%[5.75 µM]	3%

Screening data from PubChem BioAssay.
